Assay outcomes as filed in PubChem.
bovine MsrA act: activators of bovine methionine sulfoxide reductase A | purified bovine MsrA, absorbance read-out | activation, % at 10.6 µM | actives 0.3% (n = 360,000) | AID 602163; in the data active = activation above about 7.5%
sPLA2-III inh: Blocks human group III sPLA2 activity; Q9NZ20; QFRET BODIPY PC-A2 liposome hydrolysis, fluorescence; inhibition, % at 12.2 µM; actives 0.56% (n = 370,000);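 active = inhibition above mean plus 3 SD of compounds lying within the high and low control bounds, cut at about 19% in these data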
Target sequence (Q9NZ20 whole entry, looked up): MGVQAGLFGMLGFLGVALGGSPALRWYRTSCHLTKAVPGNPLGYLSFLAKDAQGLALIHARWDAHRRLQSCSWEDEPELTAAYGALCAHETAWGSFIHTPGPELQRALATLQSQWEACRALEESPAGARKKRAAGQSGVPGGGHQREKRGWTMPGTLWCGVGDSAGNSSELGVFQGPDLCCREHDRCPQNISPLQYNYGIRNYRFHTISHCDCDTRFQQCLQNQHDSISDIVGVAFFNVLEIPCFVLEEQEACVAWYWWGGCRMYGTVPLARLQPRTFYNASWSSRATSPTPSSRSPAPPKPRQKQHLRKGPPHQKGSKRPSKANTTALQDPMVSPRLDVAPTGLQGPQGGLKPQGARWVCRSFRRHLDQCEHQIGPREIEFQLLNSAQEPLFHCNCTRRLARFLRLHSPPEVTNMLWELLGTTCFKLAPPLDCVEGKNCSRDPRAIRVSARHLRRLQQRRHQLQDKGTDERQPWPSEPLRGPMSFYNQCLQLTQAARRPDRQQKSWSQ
MsrA inhibitor: inhibitors of bovine MsrA | inhibition, % at 15.5 µM | actives 0.75% (n = 360,000) | AID 651718 | purified bovine MsrA, absorbance read-out; in the data active = inhibition above about 4.5%
rCAG RNA binder: r(CAG) repeat RNA binding; TO-PRO-1 dye displacement fluorescence; inhibition, % at 3 µM; actives 1.3% (n = 370,000); AID 651821;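 active = inhibition above the plate cutoff, the mean of all test compounds on that plate plus 3 SD, cut at about 35% in these data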;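 also: higher means more dye released from RNA so lower well fluorescence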
MsrA activ conf: bovine methionine sulfoxide reductase A activation confirmed; shares compounds with bovine MsrA act; actives 12% (n = 1,000); activation, % at 10.6 µM; purified bovine MsrA, absorbance read-out; in the data active = activation above about 4%;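 also: enzyme coupled to thioredoxin and thioredoxin reductase with NADPH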
Each line names hits and unclear results; the compound was inactive in the other large screens (follow-up assays come after a bar, where shown). Rows were chosen to be rich in hits. Some 2.8% of all compounds tested hit in one or more screens of this group.

COc1cc(NC(=O)CSCc2ccccc2)c(C(=O)O)cc1OC	bovine MsrA act 10.0 | MsrA activ conf inactive
COc1cc([N+](=O)[O-])cc(/C=N/NC(=O)c2ccc(C)nc2)c1O	none
Cc1ccc(-n2sc3cc(F)ccc3c2=O)c(C)c1	bovine MsrA act 14 | MsrA activ conf inactive
S=c1[nH]nc(COc2ccccc2)n1/N=C/c1ccncc1	none
CC1(C)Cc2cccc(Oc3ccc(S(=O)(=O)N4CCCCC4)cn3)c2O1	bovine MsrA act 7.7 | MsrA activ conf inactive
CC1(C)CNC(=O)c2sc(N3CCCCC3)nc2C1	bovine MsrA act 8.0 | MsrA activ conf inactive
O=C(c1ccc(Cl)cc1Cl)N1CCC(c2nc3c(nnn3Cc3ccco3)c(=O)[nH]2)CC1	bovine MsrA act 23 | MsrA activ conf inactive
O=[N+]([O-])c1ccccc1/C=C/C=N/n1c(-c2cc(-c3ccccc3)n[nH]2)n[nH]c1=S	none
Cc1ccc(-n2sc3ccccc3c2=O)cc1	bovine MsrA act 13 | MsrA activ conf inactive
OCc1ccccc1SSc1ccccc1CO	bovine MsrA act 11 | MsrA activ conf 6.4
CC(=O)c1ccc(NC(=O)CSc2nnc(-c3ccoc3C)n2Cc2ccccc2)cc1	none
Cc1ccc(-n2c([C@@H]3C[C@H]3c3ccccc3)n[nH]c2=S)cc1	bovine MsrA act 8.9 | MsrA activ conf inactive
O=C(NNC(=O)c1ccccc1[N+](=O)[O-])c1ccc(NC(=O)c2ccccc2)cc1	none
CCn1cc(S(=O)(=O)Nc2ccc3c(c2)OCCO3)cn1	none
Cc1cc(C)nc(NC2=NCC(=O)N2c2ccccc2)n1	none
O=C(COC(=O)c1ccc([N+](=O)[O-])s1)NCc1ccccc1	bovine MsrA act 8.4 | MsrA activ conf inactive
COc1ccccc1NC(=O)c1ccccc1Nc1ccccc1	bovine MsrA act 10.1 | MsrA activ conf inactive
O=C(COc1ccc(Cl)cc1)Nc1cccc(-c2ccc3nncn3n2)c1	bovine MsrA act 15 | MsrA activ conf inactive
Cc1onc(C(=O)N2C(C)CCCC2C)c1[N+](=O)[O-] (configuration not stated)	bovine MsrA act 8.8 | MsrA activ conf inactive
O=C(Cn1sc2ccccc2c1=O)Nc1ccccc1	bovine MsrA act 7.7 | MsrA activ conf inactive
CCCC(=O)Nc1ccc(NC(=S)NC(=O)c2ccccc2[N+](=O)[O-])cc1	none
O=C(COC(=O)c1ccc([N+](=O)[O-])s1)Nc1ccccc1	bovine MsrA act 23 | MsrA activ conf 11
COc1ccccc1CNC(=O)c1ccc(CS(=O)Cc2cccc(Cl)c2)o1 (configuration not stated)	none
CCCc1cc(=O)n2[nH]c(NCc3ccc(OC)cc3)nc2n1	none
Cc1ccc2cc(C#N)c(N3CCCN(S(=O)(=O)c4ccccc4)CC3)nc2c1	bovine MsrA act 8.7 | MsrA activ conf inactive
Cc1ccc2cc(CN(Cc3ccco3)C(=O)c3ccco3)c3nnnn3c2c1	none
COc1ccc(S(=O)(=O)N2CCOCC2)cc1NC(=O)COC(=O)c1ccc([N+](=O)[O-])s1	bovine MsrA act 20 (no result: sPLA2-III inh, MsrA inhibitor, rCAG RNA binder) | MsrA activ conf 11
CC(=O)N1CCN(c2ccc(NCc3ccc(Br)o3)cc2)CC1	none
CCc1ccc(C(O)(C(C)C)C(CN2CCOCC2)c2ccccc2)cc1 (configuration not stated)	bovine MsrA act 8.1 | MsrA activ conf inactive
CCN(CC(=O)NCc1ccc(Cl)cc1)C(=O)CSc1cccc(C(F)(F)F)c1	none
C[C@H]1C[C@@H]2[C@H]([C@@H](O)C[C@@]3(C)[C@H]2CC[C@]3(O)C(=O)CO)[C@@]2(C)C=CC(=O)C=C12	none
Cc1cc(C(=O)Nc2ccc(S(=O)(=O)Nc3onc(C)c3C)cc2)c(C)o1	none
CCOC(=O)C1=C(C)N(C)C(=O)NC1c1c(C)nn(-c2ccc(C)cc2)c1Cl (configuration not stated)	bovine MsrA act 13 | MsrA activ conf inactive
NC(=O)CC1(CC(=O)O)CCCCC1	none
COc1cc(C(=O)NCc2ccccc2)cc(Br)c1OC	bovine MsrA act 10 | MsrA activ conf inactive
COc1ccc(/C=N/NC(=O)c2cccnc2)cc1CN1CCc2cc(OC)c(OC)cc2C1C (configuration not stated)	bovine MsrA act 16 | MsrA activ conf inactive
C[C@H](CO)N1C[C@H](C)[C@@H](CN(C)S(=O)(=O)c2ccc3c(c2)OCCCO3)OCc2cnnn2CCCC1=O	none
CCOc1ccc(C(=O)N/N=C(/C)C2C(=O)c3ccccc3C2=O)cc1	none
